Each structure is given as a SMILES string. The whole screen tested about 310,000 compounds, of which about 17,000 (5.5%) were called active. About 11% were inconclusive and are not listed. Calls come from the whole dose curve; as a rule, active = well fitted inhibition curve with a large enough effect; inconclusive = small, poorly fitted or top-dose-only effect, or effect the other way; inactive = no such curve, though single readings can be large or run the other way. The list comes from a sample in which actives are over-represented; it also holds similar structures and randomly drawn compounds. A call without a number means that no potency is given here.
Potency is the fitted concentration of half-maximal effect.

Sequence of Nuclear receptor ROR-gamma (Mus musculus) (P51450 whole entry, looked up, the tested form may be a part): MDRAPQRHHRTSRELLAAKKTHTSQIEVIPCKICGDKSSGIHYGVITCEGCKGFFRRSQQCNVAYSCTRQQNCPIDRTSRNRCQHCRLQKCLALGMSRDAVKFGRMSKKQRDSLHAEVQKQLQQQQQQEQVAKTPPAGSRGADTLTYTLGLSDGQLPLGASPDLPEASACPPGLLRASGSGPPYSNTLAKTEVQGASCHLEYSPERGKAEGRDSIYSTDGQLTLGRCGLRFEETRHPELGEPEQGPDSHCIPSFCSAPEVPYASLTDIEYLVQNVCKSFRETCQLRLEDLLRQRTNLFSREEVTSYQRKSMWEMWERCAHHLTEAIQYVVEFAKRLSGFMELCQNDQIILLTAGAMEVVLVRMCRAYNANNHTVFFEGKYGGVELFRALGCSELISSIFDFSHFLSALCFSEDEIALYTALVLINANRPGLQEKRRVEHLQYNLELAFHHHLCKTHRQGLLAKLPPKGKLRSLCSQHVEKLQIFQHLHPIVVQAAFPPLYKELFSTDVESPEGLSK

The test has as its target Nuclear receptor ROR-gamma (Mus musculus) (UniProt P51450). Nature of the test: qHTS for inhibitors of ROR gamma transcriptional activity. Note: nearly all actives have a fitted effect of over 60% in size. The following applies: Drosophila S2 Gal4-RORgamma UAS-luciferase reporter, 20 h; series mostly up to 53.6 µM. In short, it runs like this:
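Compounds are pin-transferred onto Drosophila Schneider cells expressing a copper-inducible Gal4–ROR gamma transactivation domain fusion. After 1 hr, copper sulfate is added to 700 uM final; luciferase is read 20 hr later.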
For `COc1ccc(C(=O)NC(C)CCc2ccccc2)c(OC)c1` (stereo not drawn), the Potency entry was “inactive”. Turning to `COc1ccc(CNc2nccs2)cc1`, the Potency result was “inactive”.

As for `O=C(Nc1cccc(Br)c1)c1ccc2snnc2c1`, the Potency result was “inactive”. On the same count and under the same terms, next, `CCOC(=O)C1=C(NC(=S)NC(=O)c2ccccc2)c2ccccc2CC1(C)C`: 4.47 µM (active). Same read-out and setting: with `CCCCCn1c(=O)c(C(=O)OCC)c(Cl)c2ccccc21` the entry was “inactive”; with `CN(CC(=O)NCc1ccc(Cl)cc1)S(=O)(=O)c1cccs1`, “inactive”.

Take `O=C(O)c1cc(S(=O)(=O)N(Cc2ccccc2)c2cccc(C(F)(F)F)c2)ccc1Cl`: the Potency entry was “inactive”.

As to `Cc1ccc(-c2nnc(SCC(=O)N/N=C/c3cccs3)n2-c2ccc(C)cc2)cc1`, the Potency was 17.8 µM (active). On the same count and under the same terms, with `Cc1nnnn1/C(=C\c1ccccc1)C(=O)OCC(=O)N1CC2(C)CC1CC(C)(C)C2` (stereo not drawn) the figure was 5.01 µM (active); with `COc1ccc(CN2CC(C(=O)NCCc3ccc(Cl)cc3)CC2=O)cc1` (stereo not drawn), “inactive”. Same read-out and setting: next, `Cc1cc(=O)oc2c(C)c(OCC(=O)NCCc3ccc(S(N)(=O)=O)cc3)ccc12`: “inactive”. With `Cc1cc(N2CCCC2)n2nc(C)c(-c3ccccc3)c2n1`, the Potency entry was “inactive”. Regarding `CN(Cc1ccccc1)S(=O)(=O)c1nnc(NC(=O)c2ccccc2F)s1`, the Potency result was “inactive”. Take `Fc1ccc(Br)cc1/C=N/n1cnnc1`: the Potency result was “inactive”. Same read-out and setting: next, `COc1ccc2c(c1)C(NS(=O)(=O)OCC(Cl)(Cl)Cl)CCC2` (stereo not drawn): “inactive”; `COc1ccc(CCOC(=O)CNC(=O)c2ccc(Cl)cc2Cl)cc1`: “inactive”. Consider `Cc1ccc(NC(=O)C(CC(=O)O)C2CCCO2)c(C)c1` (stereo not drawn), for which the Potency result was “inactive”. On the same count and under the same terms, next, `COc1ccc(C(C)NC(=O)C23CC4CC(CC(C4)C2)C3)cc1` (stereo not drawn): “inactive”; `CN(C(=O)COC(=O)CNC(=O)C12CC3CC(CC(C3)C1)C2)c1ccccc1`: “inactive”. As for `CCn1cc(CN2CCN(CC(C)(C)C)C(CCO)C2)c2ccccc21` (stereo not drawn), the Potency entry was “inactive”. The same measure, in the same setting: with `COc1ccc(CN(C)C(=O)c2cc(-c3ccc(C)cc3C)nc3ccccc23)c(OC)c1OC` the entry was “inactive”.

With `COc1cc(C(=O)OCC(=O)NC(C)CCc2ccccc2)cc(OC)c1OC` (stereo not drawn), the Potency entry is “inactive”. Same read-out and setting: next, `O=C(c1ccc(Cl)cc1)N1N=C(c2ccccn2)CC1(O)C(F)(F)F` (stereo not drawn): 1.41 µM (active); `C=CCc1ccccc1OCC(=O)N/N=C/c1ccccc1OCC`: “inactive”. Same read-out and setting: next, `C=CC[n+]1c(-c2ccc(C)cc2)csc1NNC(=O)Nc1ccccc1`: 14.1 µM (active). The same measure, in the same setting: next, `CCOC(=O)c1cn[nH]c1NC(=S)Nc1ccccc1`: “inactive”; `CCN(CC)CC(=O)Nc1sc2c(c1C(=O)c1ccccc1C)CCC2`: 7.08 µM (active); `CCCCc1nc2c(=O)[nH]c3ccccc3c2o1`: “inactive”. With `Nc1nc(CC(=O)CSc2ccc(Cl)cc2)nc(Nc2ccc(F)cc2)n1`, the Potency is 14.1 µM (active). As for `CCc1ccc(N(C(=O)c2csnn2)C(C(=O)NC2CCCCC2)c2cccnc2)cc1` (stereo not drawn), the Potency entry is “inactive”.

As to `CC(=O)Oc1ccc(-c2nc3c(C)cccc3c(=O)o2)cc1`, the Potency result is “inactive”. The same measure, in the same setting: with `CCOC(=O)c1ccc(NC(=O)Cn2nnc(-c3ccc(C)cc3)n2)cc1` the entry was “inactive”. For the molecule `CC(=O)N1CCCc2cc(S(=O)(=O)N3CCCC(C(=O)NCc4ccc(Cl)cc4)C3)ccc21` (stereo not drawn), the Potency entry was “inactive”. Regarding `COCCNC(=S)Nc1cc(S(=O)(=O)N2CCOCC2)ccc1N1CCCCC1`, the Potency was 0.891 µM (active). On to `O=C(NCCCn1ccnc1)c1cc(Br)c(Br)s1`, for which the Potency result was “inactive”.

Consider `CCOc1ccc(NS(=O)(=O)c2ccc(C)c(C(N)=O)c2)cc1`, for which the Potency entry is “inactive”. The same measure, in the same setting: next, `CCCC(=O)N1CCN(c2nnc(-c3ccc(C)cc3)c3ccccc23)CC1`: “inactive”; `COc1ccc(NC(=O)CS(=O)(=O)c2ccccc2)cc1`: “inactive”; `CCOC(=O)c1c(NC(=S)Nc2ccccc2)sc2c1CCN(C)C2`: “inactive”. In the case of `Cc1c2c(nc3ccccc13)-c1cccc(=O)n1C2`, the Potency is 8.91 µM (active).

As for `CC(=O)Nc1ccc(C(=O)Nc2nc(-c3cc(C)n(Cc4ccccc4)c3C)cs2)cc1`, the activity change, negative = inhibition is 3.29% [at 10 µM] (inactive). Regarding `CCCN1C2CCCC1CC(NC(=O)c1cccc(OC)c1)C2` (stereo not drawn), the Potency result was “inactive”. Take `CCN(CC)CCn1c(=S)[nH]c2ncccc2c1=O`: the Potency result is “inactive”. Same read-out and setting: next, `C=CC(COCc1ccccc1)N(Cc1ccccc1)S(=O)(=O)c1ccccc1Br` (stereo not drawn): 7.94 µM (active); `COc1ccc(COC(=O)c2ccc(Cl)c(S(=O)(=O)N3CCOCC3)c2)cc1F`: “inactive”; `COC(=O)[C@@H]1CCCN1C(=O)c1cc(COc2cccc3cccnc23)on1`: “inactive”. Consider `Cc1cc(C)nc(Nc2n[nH]c(-c3ccccc3N)n2)n1`, for which the Potency is 10 µM (active). Same read-out and setting: with `C/C(Cc1ccccc1)=N\NC(=O)CNC(=O)c1ccc2c(c1)OCCO2` the entry was “inactive”. For the molecule `O=C(Nc1ccccc1)C1CCN(C(=O)c2ccc(Br)cc2)CC1`, the Potency entry is “inactive”. Still for that read-out and setting: with `COc1cc(NC(=O)CCS(=O)(=O)c2ccc3c(c2)oc(=O)n3C)cc(OC)c1` the entry was “inactive”.

Turning to `CCn1c(SCC(=O)NC2CC2)nnc1-c1ccccn1`, the Potency entry was “inactive”. The same measure, in the same setting: with `Cc1ccc(OCC(=O)c2cc(C)n(Cc3ccco3)c2C)c([N+](=O)[O-])n1` the entry was “inactive”; with `Cc1cc(Cl)ccc1C(=O)C1CCCN(C(=O)c2nonc2C)C1` (stereo not drawn), “inactive”. Regarding `COc1ccccc1NC(=O)c1ccc(N2CC3CC(C2)c2cccc(=O)n2C3)c(NC(=O)c2cccnc2)c1` (stereo not drawn), the Potency entry was “inactive”.

Take `COC(=O)Cc1cnc(NC(=O)CSc2nc(C(C)C)cc(=O)[nH]2)s1`: the Potency result is “inactive”.

In the case of `Cc1cccc2sc(N(CCCN(C)C)C(=O)CCS(=O)(=O)c3ccccc3)nc12`, the Potency was 10 µM (active). On the same count and under the same terms, with `Fc1ccccc1Cn1cnc(NC(=S)NCCc2ccccc2)n1` the entry was “inactive”; with `COc1ccc(CCN2C(=O)c3[nH]nc(-c4ccccc4O)c3C2c2ccc(C)cc2)cc1OC` (stereo not drawn), “inactive”; with `CCc1ccc(NC(=O)CS(=O)CC(=O)N2CCN(c3ccccc3F)CC2)cc1` (stereo not drawn), “inactive”. As to `CCOCC(=O)Nc1cc(OC)c(Cl)cc1OC`, the Potency result was “inactive”. Still for that read-out and setting: next, `CC1CCN(C(=S)c2cccc(O)c2)CC1`: “inactive”.

On to `CC1CC(C)CN(CCOc2cccc3ccccc23)C1` (stereo not drawn), for which the Potency result is “inactive”.

For `O=S(=O)(Cc1nnnn1-c1ccccc1)c1ccccc1`, the Potency result was “inactive”. Take `O=C(NCCOCc1ccc(Cl)cc1)c1ncn[nH]1`: the Potency entry was “inactive”. Turning to `Cc1ccc(-c2nc(-c3ccncc3)no2)c(C)c1`, the Potency entry was “inactive”.

With `CC(C)CN(Cc1c(O)ccc2c(=O)c(-c3ccccc3)coc12)CC(C)C`, the activity change, negative = inhibition is 27% [at 1.91 µM] (inactive). On to `Cc1occc1C(=O)Nc1nnc(C2CCCCC2)s1`, for which the activity change, negative = inhibition was 0% [at 10 µM] (inactive). For `C=CCNC(=O)c1ccc(C)c(Br)c1`, the activity change, negative = inhibition is 5.36% [at 0.365 µM] (inactive). Turning to `COC(=O)c1cc(OCC(=O)NC2CCCc3ccccc32)cc(C(=O)OC)c1` (stereo not drawn), the Potency result is “inactive”.

On to `COc1ccccc1NC(=O)/C=C/C(=O)O`, for which the Potency result is “inactive”. Still for that read-out and setting: with `Cc1ccc(Sc2cc(C(=O)c3ccccc3C(=O)O)ccc2[N+](=O)[O-])cc1` the entry was “inactive”; with `Cc1ccc(NS(=O)(=O)c2cc3c(cc2C)NC(=O)CO3)cc1`, “inactive”; with `O=C(Nc1nnc(C2CC2)s1)c1ccccn1`, 1.12 µM (active). Same read-out and setting: with `COc1ccc(C(=O)NC(C)c2nccs2)cc1OC1CCN(C(C)C)CC1` (stereo not drawn) the entry was “inactive”; with `COc1ccc(NC(=O)CSc2nc(SC)ns2)c(OC)c1`, “inactive”; with `Cc1cc(C(C)(C)C)n2nc(C)c(-c3ccccc3)c2n1`, “inactive”. Take `COc1cc(C(C(=O)NC2CCCC2)N(Cc2ccccc2)C(=O)c2snc(C(N)=O)c2N)ccc1O` (stereo not drawn): the Potency entry is “inactive”.

`COc1ccc(CCNC(=O)Cc2ccc(C)cc2)cc1OC`: the Potency result is “inactive”. Consider `Cc1ccc(S(=O)(=O)N2CCOCC2)cc1C(=O)NCc1ccc(F)cc1`, for which the Potency entry was “inactive”. For `CC(=O)COc1ccc2c(-c3ccccc3)cc(=O)oc2c1`, the Potency result was “inactive”.

Consider `COc1cccc(Cn2c(=O)c(C)nc3cnc(Oc4ccccc4)nc32)c1`, for which the Potency entry is “inactive”. Regarding `COc1ccc(NC(=O)CCn2ccnc2)c(OC)c1`, the Potency entry was “inactive”.

For the molecule `Cc1ccc(C)c(C(=O)N2CCC(n3nccc3NC(=O)C3CC3)CC2)c1`, the Potency entry was “inactive”. The same measure, in the same setting: next, `O=C1/C(=C/c2ccc(F)cc2)SC(=S)N1CCCC(=O)N1CCCCC1CCO` (stereo not drawn): “inactive”; `Cc1nn(Cc2ccc(C(=O)N3N=C(C(F)F)CC3(O)C(F)F)cc2)c(C)c1[N+](=O)[O-]` (stereo not drawn): 12.6 µM (active). `COc1ccc(C(CNC(=O)COc2ccc([N+](=O)[O-])cc2)N2CCCCC2)cc1` (stereo not drawn): the Potency entry was “inactive”.

For `CC(C)(O)C(=O)NN(C(=O)c1ccccc1)c1cccc(Br)c1`, the Potency entry is “inactive”. Still for that read-out and setting: with `CCNc1ncc2ncc(=O)n(CCc3ccccc3)c2n1` the entry was “inactive”. The same measure, in the same setting: next, `COc1ccc(N(CC(=O)Nc2cccc3ccccc23)S(C)(=O)=O)c(OC)c1`: “inactive”; `COc1ccc(-n2c(=S)[nH]c3sc4c(c3c2=O)CCc2ccccc2-4)cc1`: 0.447 µM (active). The same measure, in the same setting: with `Cc1ccc(Cn2c(NC(=O)c3ccco3)nc3ccccc32)cc1` the figure was 0.282 µM (active); with `O=C(CN1CCCCCC1)Nc1ccc(Cl)cc1F`, “inactive”. In the case of `COc1ccc2[nH]c(=O)c(CN(Cc3cccnc3)S(=O)(=O)c3ccccc3F)cc2c1`, the Potency entry was “inactive”. Same read-out and setting: next, `Cc1cccn2c(=O)c(/C=C(\C#N)C(N)=O)c(N3CCCCCC3)nc12`: “inactive”; `CC1=C/C(=N\S(=O)(=O)c2ccccc2)C(C(C)C)=CC1=O`: “inactive”. `COc1ccc(S(=O)(=O)NCCOc2ccccc2)cc1F`: the Potency entry is “inactive”.

For `CCOc1ccc(OCC(=O)Nc2c3c(nn2C(C)(C)C)CS(=O)(=O)C3)cc1`, the Potency entry is “inactive”. Same read-out and setting: next, `COc1ccc(OC)c(C(=O)CSc2nnc(-c3cccs3)o2)c1`: 7.08 µM (active). For `Cn1c(=O)[nH]c(=O)c2c1nc(N1CCN(C(c3ccccc3)c3ccccc3)CC1)n2CCO`, the Potency result is “inactive”. Same read-out and setting: next, `COc1cc(/C=N/O)cc(Br)c1OCc1cccc(Cl)c1`: 10 µM (active); `COc1ccc(NC(=O)CSc2ccc(-c3ccco3)nn2)c(OC)c1`: “inactive”. Same read-out and setting: next, `CCCn1c(C2CCCN2c2nc(-c3ccc(C)cc3)cs2)nc2cc(Cl)c(N3CCCCC3)cc21` (stereo not drawn): 10 µM (active); `O=C(NCCO)C(=O)NCC(c1ccc2c(c1)OCO2)N1CCN(c2ccc(F)cc2)CC1` (stereo not drawn): “inactive”. Still for that read-out and setting: next, `O=C(NCCOc1ccccc1)c1ccccc1`: “inactive”.

Consider `CC(=O)c1ccc(S(=O)(=O)N(C)CCCC(=O)N(C)Cc2ccccc2F)cc1`, for which the Potency entry was “inactive”. Turning to `CCOc1cc(NC(=O)Nc2ccccc2)c(OCC)cc1NC(=O)CC`, the Potency result is “inactive”. Turning to `COc1ccc(Cn2c(=S)[nH]c3cc(C(=O)N4CCCCC4)ccc3c2=O)cc1`, the Potency is 8.91 µM (active). As for `NC(=O)N1CCc2ccccc21`, the Potency result was “inactive”.

These data come from PubChem BioAssay AID2551 (National Center for Advancing Translational Sciences (NCATS), 2010).
